# Shown are actives, neighbours in structure and some others; about 7.3% of the full set was active somewhere.
# Luc counter – blocks Kinase-Glo luciferase, a counter-screen artifact. Kinase-Glo luciferase, ATP luminescence, 8 min. Potency, µM (titrated, usually from 38.3 µM), for the others: top-dose activity change, negative = inhibition, usual class: inhibitors. 200,000 compounds, 0.28% hits; further: on the % scale 0 is the no-effect control and ±100 the full control effect; nearly all actives have a fitted effect of over 60% in size
#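 Recombinant Kinase-Glo luciferase, 10 uM ATP (linear range), luciferin; imidazole pH 7.2 / KCl / MgCl2 / Tween / BSA buffer; 8 min RT; luminescence.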
# NPC1 promoter act – activates the NPC1 promoter; Huh7 NPC1 promoter luciferase reporter, 24 h; Potency, µM (titrated, usually from 9.22 µM), inactives show at the highest dose activation, actives largely listed as activators; 320,000 compounds, 2.4% hits; AID 485313; further: % of control where 0% means no effect; nearly all actives have a fitted effect of over 60% in size
#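 In 1536-well qHTS, Huh7 cells harboring an NPC1 promoter–luciferase construct received compound for 24 h; activation was quantified by luminescence following luciferase reagent addition.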
# SMN2 splice enh – enhancers of SMN2 splice variant expression | HEK293 SMN2-luciferase splicing reporter, luminescence, 30-36 h | Potency, µM (titrated, usually from 46.1 µM), inactives show at the highest dose activity change, positive = activation, hits mostly activators | 210,000 compounds, 2.8% hits | AID 1458; further: % of control where 0% means no effect; nearly all actives have a fitted effect of over 55% in size
#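 HEK293 cells carry an SMN2 […]–luciferase reporter in which exon 7 inclusion puts luciferase in frame. Cells were plated 10-12 h before compound addition, then incubated 30-36 h at 37C. ONE-Glo luminescence was read; sodium butyrate at 4.5 mM final served as control.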
# Rab9 prom act – activators of Rab9 promoter | Huh7 Rab9 promoter-luciferase reporter, luminescence, 24 h | Potency, µM (top dose mostly 9.22 µM), inactives show top-dose activation, negative = inhibition, most hits filed as activators | 320,000 compounds, 2.8% hits; further: % of control where 0% means no effect; nearly all actives have a fitted effect of over 60% in size
#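 Huh7 cells stably carrying a Rab9 promoter-luciferase reporter, 1500 cells per well in OP-MEM I with 10% FBS, treated with compound 24 hours at 37C. Luciferase activity read by luminescence after 10 minutes with Amplite reagent.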
# FLuc counter – firefly luciferase modulation, counter-screen for miR-21 project. purified FLuc, Km substrates, luminescence inhibition. Potency, µM (series often up to 57.5 µM), for inactives: top-dose activity change, negative = inhibition, hits mostly inhibitors. P08659. AID 588342. 360,000 compounds, 6.9% hits;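 further: plate controls were vehicle for no effect and reference inhibitor for full effect; nearly all actives have a fitted effect of over 55% in size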
# Target sequence (P08659 whole entry, looked up): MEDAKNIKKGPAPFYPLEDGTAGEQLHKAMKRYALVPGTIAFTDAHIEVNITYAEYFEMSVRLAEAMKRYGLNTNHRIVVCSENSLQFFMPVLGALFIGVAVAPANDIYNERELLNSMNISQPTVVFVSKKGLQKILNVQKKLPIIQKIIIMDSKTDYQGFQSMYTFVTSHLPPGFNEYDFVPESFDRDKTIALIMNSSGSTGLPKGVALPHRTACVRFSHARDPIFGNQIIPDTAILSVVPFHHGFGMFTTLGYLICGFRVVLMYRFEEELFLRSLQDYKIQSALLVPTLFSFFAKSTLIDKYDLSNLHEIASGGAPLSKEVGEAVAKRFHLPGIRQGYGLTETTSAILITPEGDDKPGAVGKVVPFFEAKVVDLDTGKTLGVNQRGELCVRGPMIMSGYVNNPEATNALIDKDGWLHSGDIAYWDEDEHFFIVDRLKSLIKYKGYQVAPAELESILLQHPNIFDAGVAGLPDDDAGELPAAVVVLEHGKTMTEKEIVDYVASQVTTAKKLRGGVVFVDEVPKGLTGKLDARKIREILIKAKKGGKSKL
#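 Biochemical qHTS of compounds, final roughly 60 µM downward over six points, against 10 nM purified firefly luciferase using Km concentrations of substrates (10 uM D-luciferin, 10 uM ATP) in Tris acetate pH 7.5 buffer; luminescence output.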
# ELG1 genotox – induces genotoxicity in HEK293T cells with luciferase-tagged ELG1; HEK293T ELG1-luciferase reporter, luminescence, 16 h; Potency, µM (titrated, usually from 46 µM), for the others: at the highest dose activity change, positive = activation, hits mostly activators; 330,000 compounds, 1.3% hits; AID 504466; further: % of control where 0% means no effect; nearly all actives have a fitted effect of over 60% in size
#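 DMSO vehicle served as control against compound-treated ELG1-luciferase HEK293T cells; exposure lasted 16 hr at 37 °C and 5% CO2, followed by ONE-Glo luminescence detection after 30 min.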
# Active calls of the source: *; ? = inconclusive; / = no result shown; [ ] = remark or other dose. The call rests on the fitted dose curve; in most records, active means well fitted curve in the direction sought with a large enough effect; inconclusive means small, poorly fitted or top-dose-only effect, or another doubt; inactive means no such curve, though single readings can be large; an effect the other way counts as inactive or inconclusive. Potency means the concentration at half of the fitted maximal effect.
SMILES,Luc counter,NPC1 promoter act,SMN2 splice enh,Rab9 prom act,FLuc counter,ELG1 genotox
Nc1ccc2c(c1Cl)C(=O)c1ccc(N)c(Cl)c1C2=O,/,?,/,2.24µM*,12µM*,?
COc1ccc(C(=O)O/N=C(\N)c2ccccc2)cc1OC,/,2.82µM*,/,3.55µM*,10.7µM*,20.6µM*
O=C1OC(C(=O)Nc2ccc(Cl)c(C(F)(F)F)c2)Cc2ccccc21 (stereo not drawn),/,/,21.8%,/,-5.7%,/
CCOC(=O)c1[nH]c2ccc(C)cc2c1N,-10.4%,2.24µM*,11.2µM*,2.51µM*,5.36µM*,?
Cc1ccccc1OCCSc1nc2ccc(NC(=O)c3cccc(F)c3)cc2s1,/,/,/,/,1.7%,/
O=C(Oc1ccc(/C=N/Nc2ccccc2)cc1)c1ccccc1,-1.8%,19.6%,-16.7%,6.5%,?,?
Cc1ccc(NC(=O)Cc2ccc(-n3c(C)nc4cccnc43)cc2)c(Cl)c1,/,/,/,/,-1.0%,/
C/C(=N\Nc1ccc(Cl)cc1)c1ccncc1,/,-1.5%,/,4.0%,?,5.6%
N/C(=N\OC(=O)c1ccc(Cl)cc1)c1ccccn1,6.31µM*,0.562µM*,7.08µM*,1.41µM*,0.0757µM*,?
O=C(OCC(=O)N1CCc2ccccc2C1)c1ccc(OC(F)F)cc1,/,1.7%,/,-4.4%,-1.5%,0.5%
CCOc1ccc(/C=C2\SC(=S)N(N3C(=O)C4CC4C3=O)C2=O)cc1 (stereo not drawn),0.7%,-2.4%,5.0%,0.4%,?,1.1%
CCOC(=O)c1ccc(NC(=O)C2CCCN(c3ncnc4onc(-c5ccc(F)cc5)c34)C2)cc1 (stereo not drawn),/,/,/,/,-1.3%,/
CC(C)c1nc2ccc(NC(=O)C34CC5CC(CC(C5)C3)C4)cc2[nH]1,-2.6%,8.4%,-4.8%,4.6%,15.1µM*,22.2%
CCCCc1ccc(NC(=O)CSCc2cc(=O)[nH][nH]2)cc1,-3.8%,-3.0%,15.8%,-2.4%,12µM*,3.8%
CC(C)c1ccc(NC(=O)c2cc3c(=O)[nH]c4ccccc4c3n2C)cc1,/,/,-1.2%,/,1.8%,/
COc1cc(NS(=O)(=O)c2ccc(-c3cc(C)no3)cc2)cc(OC)c1,/,/,/,/,0.5%,/
Cc1cccc(NC(=O)c2ccc(OC3CSC3)cc2)c1,?,2.51µM*,17.8µM*,3.98µM*,1.9µM*,10.3µM*
CCCCc1nc2c(c3c1C[C@H](C)OC3)CN(S(=O)(=O)c1ccc(C)cc1)CC2,-6.2%[7.66 µM],/,-9.6%[9.22 µM],/,/,/
CN(C)c1ccc(/C=C(\NC(=O)c2ccccc2)C(=O)NCc2cccnc2)cc1,/,0.5%,/,-2.6%,10.7µM*,-1.5%
Cc1ccc(-c2cc(C(=O)Nc3nn[nH]n3)c3ccccc3n2)cc1,-3.9%,7.0%,-9.6%,3.4%,3.79µM*,-1.5%
Cc1cc2ccccn2c1C(=O)c1ccc(Cl)cc1,-1.8%,3.2%,-13.7%,14.9%,?,-3.6%
Cc1ccc2nc(-c3ccsc3)c(Nc3ccccc3C)n2c1,/,/,20.5%,/,4.4%,/
O=C(COc1ccc(Cl)cc1)NCCc1csc(-c2cccc(F)c2)n1,/,/,/,/,-7.4%,/
N/C(=N\OC(=O)c1ccc(Cl)cc1)c1[nH]ncc1Br,/,?,/,3.16µM*,0.135µM*,?
O=C(CCc1ccccc1)OCC(=O)c1ccc([N+](=O)[O-])cc1,-0.4%,-4.6%,2.7%,1.0%,-1.4%,1.6%
SMILES,Luc counter,NPC1 promoter act,SMN2 splice enh,Rab9 prom act,FLuc counter,ELG1 genotox
CCOC(=O)/C(=N\Nc1ncnc2ccccc12)c1ccc(OC)cc1,/,3.55µM*,/,3.16µM*,5.36µM*,?
C/C(=N\Nc1ccc(C(=O)O)cc1)c1nc2ccccc2n1C,0.9%,0.562µM*,10µM*,1.12µM*,10.7µM*,?
COc1ccc(-c2noc(CNC(=O)c3ccccc3Br)n2)cc1,/,/,-10.2%,/,-0.5%,/
N#Cc1nc(COc2cccc(Cl)c2)oc1NCc1ccco1,2.7%,19.3%,12.0%,?,19µM*,?
CS(=O)(=O)Cc1ccc(C(=O)Nc2cccc(-c3nc4ccccc4[nH]3)c2)cc1,/,13.8%,/,18.4%,13.5µM*,-18.6%
Cc1[nH]n(-c2ccc([N+](=O)[O-])cc2)c(=O)c1C=NCCN1CCN(C(=O)C(C)C)CC1,10µM*,-3.4%,-35.6%,-2.0%,-2.6%,-3.9%
CN(C)CCNc1nc2sc3c(c2c(=O)n1CCc1ccccc1)CCCCC3,/,-2.9%,/,-8.2%,-8.9%,0.3%
C=CCNc1ncnc2c1cnn2-c1cccc(C)c1,2.0%,2.51µM*,11.2µM*,1.41µM*,4.78µM*,2.91µM*
Cc1ccsc1/C=C1\SC(=S)N(CC2CCCO2)C1=O (stereo not drawn),1.4%,12.7%,17.9%,?,10.7µM*,?
CCOc1ccc(C(=O)O/N=C(\N)c2ccccn2)cc1OCC,/,1.26µM*,/,2.51µM*,12µM*,?
COC(=O)c1ccccc1NC(=O)c1ccc2nc(Cc3ccccc3)oc2c1,/,/,/,/,-1.9%,/
COC(=O)C1=C(C(=O)OC)[C@@H]2Nc3ccccc3[C@@]23C[C@@H](C(=O)OC)N(S(=O)(=O)c2ccc(C)cc2)C3=N1,-3.5%[7.66 µM],/,-5.2%[9.22 µM],/,/,/
CN(C)/N=C1\CCS(=O)(=O)c2sccc21,0.3%,-3.1%,-1.7%,-4.1%,3.9%,-0.3%
CSCCC(NS(=O)(=O)c1ccc2c(c1)oc(=O)n2C)C(=O)NCCc1ccc(C)cc1 (stereo not drawn),/,/,/,/,-1.9%,/
COc1cccc(-c2nc(N3CCCC3)c3ccccc3n2)c1O,/,0.6%,/,-2.8%,15.1µM*,-5.2%
O=C(Nc1ccccc1)Nc1ccc(-n2ccc(C(F)(F)F)n2)cc1,/,2.82µM*,/,1.78µM*,4.26µM*,?
CN(C)c1ccc(NC(=O)c2cccc(C(=O)Nc3ccc(N(C)C)cc3)n2)cc1,-9.0%,2.82µM*,14.1µM*,3.16µM*,1.51µM*,5.3%
Cc1nc2cc(C(=O)O)ccc2s1,1.5%,1.41µM*,11.2µM*,2.82µM*,16.9µM*,?
COc1ccccc1NC(=O)CSc1nnc(-c2ccncc2)o1,-9.0%,-1.8%,?,-3.4%,-10.3%,8.2%

# Screening results (PubChem)
